Assay outcomes from PubChem.
HT1080 IDH1KD tx = toxicity to HT-1080 IDH1 knockdown cells (counter line); HT-1080 IDH1 knockdown viability, ATP luminescence, 48 h; Potency, µM (series often up to 46.1 µM), for inactives: top-dose activity, negative = toxicity, usual class: cytotoxic; actives 2% (n = 360,000); AID 686971;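 note: 0% = DMSO wells and -100% = cell-free medium wells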
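In this qHTS, HT-1080 cells depleted of IDH1 are exposed for 48 h at 37 °C to compound titrations. Toxicity is scored from CellTiter-Glo luminescence, with DMSO as full viability and medium alone as none.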
KB-V1 cytotox = kills drug-selected multidrug resistant KB-V1 cells. KB-V1 MDR cells viability, CellTiter-Glo, 72 h. actives 3.4% (n = 400,000). Potency, µM (doses to about 46.1 µM), most hits filed as cytotoxic; note: % is set by controls: 0 for no effect and ±100 for the full control effect; nearly all actives have a fitted effect of over 60% in size
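Potencies derive from concentration-effect curves fitted to normalized luminescence (CellTiter-Glo) of KB-V1 cells treated for 72 h at 37 degrees C in phenol-red-free DMEM containing 10% FBS.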
HT1080NT lethal = kills 2HG-producing HT-1080-NT fibrosarcoma cells; HT-1080-NT fibrosarcoma viability, CellTiter-Glo ATP luminescence, 48 h; actives 1.6% (n = 360,000); Potency, µM (series often up to 46.1 µM), for inactives: at the top dose activity, negative = less viability, most hits filed as cytotoxic;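 note: NT is the 2HG producing partner of a matched IDH1 knockdown line; 0% = DMSO-treated cells and -100% = media-only wells without cells; nearly all actives have a fitted effect of over 55% in size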
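Luminescent CellTiter-Glo readout after 48 hours of compound exposure at 37 degrees C defined viability of HT-1080-NT cells. Activity was normalized to DMSO wells and cell-free media wells; concentration-response curves were fitted and assigned curve classes.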
KB-3-1 cytotox = KB-3-1 parental cell cytotoxicity; KB-3-1 viability, CellTiter-Glo ATP luminescence, 72 h; Potency, µM (doses to about 46.1 µM), actives largely listed as cytotoxic; actives 1.4% (n = 400,000); AID 1347075; note: % is set by controls: 0 for no effect and ±100 for the full control effect; nearly all actives have a fitted effect of over 60% in size
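Multi-concentration cytotoxicity screen in KB-3-1 cells grown in DMEM lacking phenol red with 10% FBS. After 72 h at 37 °C with compound, ATP-dependent luminescence was recorded.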
ATXN2 expr inh = ATXN2 expression inhibition | HEK-293 ATXN2-luciferase reporter, luminescence, 24 h | Potency, µM (top dose mostly 57 µM), for the others: top-dose activity change, negative = inhibition, hits mostly inhibitors | actives 0.72% (n = 360,000); note: % is set by controls: 0 for no effect and ±100 for the full control effect; nearly all actives have a fitted effect of over 55% in size
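ATXN2-luciferase reporter cells (luciferase flanked by upstream and downstream ATXN2 gene portions) were treated 24 h at 37 °C with compounds at up to 57 uM. SteadyGlo luminescence gave expression; GF-AFC fluorescence gave viability.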
S2 tox = cell viability loss in ATXN counter-screen; actives 0.49% (n = 400,000); S2 cells (HEK-293 line with an ATXN2-luciferase reporter) viability, CellTiter-Fluor protease fluorescence, 24 h; Potency, µM (titrated, usually from 56.7 µM), actives largely listed as cytotoxic; note: nearly all actives have a fitted effect of over 40% in size
Numbers without * were called inactive; i = inactive; ? = inconclusive; . = no result shown; ! = not active in a repeat; [ ] = dose if it differs, or a comment. Sampled rows, rich in hits. Any-hit rate of the full collection: about 6.2%. Calls come from the whole dose curve; as a rule, active = well fitted curve in the direction sought with a large enough effect; inconclusive = small, poorly fitted or top-dose-only effect, or another doubt; inactive = no such curve, though single readings can be large; an effect the other way counts as inactive or inconclusive. Potency is the fitted concentration of half-maximal effect.

SMILES	HT1080 IDH1KD tx	KB-V1 cytotox	HT1080NT lethal	KB-3-1 cytotox	ATXN2 expr inh	S2 tox
COc1cc(C(=O)N/N=C/C23CC[C@@H](O)CC2(O)CC[C@@H]2[C@@H]3CCC3(C)C(C4=CC(=O)OC4)CCC23O)ccc1O (stereo not given in full)	23µM*	i	-27%	i	?	i
O=C(CCCN1CCC2(CC1)C(=O)NCN2c1ccccc1)c1ccc(F)cc1	0%	?	-2%	i	?	i
Cc1ccc(-c2nc3ccccc3c(=O)n2-c2cccc(C)n2)cc1	2%	i	3%	i	-16%	i
COc1ccc(-c2coc3c(C(=O)Nc4cc(OC)c(OC)c(OC)c4)cccc23)c(C)c1	?	13µM*	?	?	?	?
c1ccc(CN2CCNCC2)cc1	.	.	.	.	21%[222 µM]	i
O=Nc1c(O)c2ccccc2c2ccccc12	2.9µM*	16µM*	6.5µM*	4.6µM*	7.9µM*	16µM*
CCOC(=O)N(CC)c1ccc(C(O)(C(=O)OCC)C(F)(F)F)cc1 (stereo not given)	17%	i	17%	i	9%	i
CCc1ccc(-n2c(=O)c3sc4ccccc4c3n(CC(=O)NC3CCCC3)c2=O)cc1	.	i	.	i	0%	?
Clc1ccc(OCCCN2CCCC2)cc1Cl	-22%	i	?	i	-14%	i
N#CC1=C(N)Oc2c(c(=O)oc3ccccc23)C1c1ccncc1 (stereo not given)	-2%	i	-2%	i	8%	i
COc1ccc(Br)cc1C1SCC(=O)Nc2c1c(C)nn2-c1ccccc1C (stereo not given)	.	i	.	?	?	i
CC(C)(N)Cc1ccccc1Cl	.	.	.	.	8%	i
CN(C)c1ncc(C2=C(Cl)C(=O)C(N3CCCC3)=C(Cl)C2=O)s1	8.9µM*	i	?	i	25µM*	.
Cc1cc(C)n2nc(SCC(=O)N3CCC4(CC3)OCCO4)nc2n1	3%	i	20%	i	6%	i
COc1ccccc1CCNC1C2CC3CC(C2)CC1C3 (stereo not given)	-11%	15µM*	-16%	i	-11%	i
O=C(CN1CCN(c2ccccc2)CC1)Nc1ccccc1C(=O)NCCc1ccccc1	-13%	i	-11%	i	.	?
CCN1/C(=C\C=C\C2=[N+](CC)c3ccccc3C2(C)C)C(C)(C)c2ccccc21	2.6µM*	21µM*	0.65µM*	?	?	2.8µM*
CC(=O)c1cn(CC(=O)NCCc2c[nH]c3ccccc23)c2ccccc12	-12%	15µM*	-5%	?	.	i
COCCCn1c(N)c(C(=O)NCCC(C)C)c2nc3ccccc3nc21	?	23µM*	-22%	?	-36%	.
C=CC[C@H](CC(=O)N(CCO)Cc1ccccc1)C(=O)NC[C@H](OC(=O)[C@@H](CC=C)CC(=O)OC(C)(C)C)c1ccccc1	0%	?	-27%	?	?	25µM*
CCN(CC)CCNC(=O)c1c(O)c2ccccc2n(Cc2ccccc2)c1=O	?	i	?	i	-22%	?
